From the supplement of paper PMC6411743
± gives the standard deviation of the averaged measurements. Targets with the largest changes are over-represented here; the source holds about 5,400 in all.

Compound: Nc1nc2c(ncn2[C@@H]2O[C@H](COP(=O)(O)OP(=O)(O)OP(=O)(O)O)[C@@H](O)[C@H]2O)c(=O)[nH]1 [guanosine triphosphate]
Experiment: NP40-soluble protein abundance relative to vehicle (solubility fold change) (ratio); higher = more soluble protein in presence of GTP
Method in brief: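 Eight concentrations, 0.1 to 10 mM, were tested on Jurkat crude lysate for 10 min at room temperature and then 3 min at 37 °C, in three independent experiments. The lysate was solubilised with 0.8% NP40 and benzonase, ultracentrifuged, and the supernatant TMT-labelled for LC-MS/MS. Each value is the fold change against the detergent-processed vehicle in its own replicate, from vsn-normalised intensities.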

UniProt Q01081, sequence (Q01081 whole entry, looked up, other chains not shown): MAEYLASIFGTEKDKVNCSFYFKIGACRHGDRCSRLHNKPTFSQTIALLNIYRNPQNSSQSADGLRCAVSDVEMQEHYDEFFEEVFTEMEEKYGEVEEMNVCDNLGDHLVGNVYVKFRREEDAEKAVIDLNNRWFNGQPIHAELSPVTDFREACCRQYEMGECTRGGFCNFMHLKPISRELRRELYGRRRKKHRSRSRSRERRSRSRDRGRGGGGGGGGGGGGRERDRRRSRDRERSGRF
UniProt O94906, sequence (O94906 whole entry): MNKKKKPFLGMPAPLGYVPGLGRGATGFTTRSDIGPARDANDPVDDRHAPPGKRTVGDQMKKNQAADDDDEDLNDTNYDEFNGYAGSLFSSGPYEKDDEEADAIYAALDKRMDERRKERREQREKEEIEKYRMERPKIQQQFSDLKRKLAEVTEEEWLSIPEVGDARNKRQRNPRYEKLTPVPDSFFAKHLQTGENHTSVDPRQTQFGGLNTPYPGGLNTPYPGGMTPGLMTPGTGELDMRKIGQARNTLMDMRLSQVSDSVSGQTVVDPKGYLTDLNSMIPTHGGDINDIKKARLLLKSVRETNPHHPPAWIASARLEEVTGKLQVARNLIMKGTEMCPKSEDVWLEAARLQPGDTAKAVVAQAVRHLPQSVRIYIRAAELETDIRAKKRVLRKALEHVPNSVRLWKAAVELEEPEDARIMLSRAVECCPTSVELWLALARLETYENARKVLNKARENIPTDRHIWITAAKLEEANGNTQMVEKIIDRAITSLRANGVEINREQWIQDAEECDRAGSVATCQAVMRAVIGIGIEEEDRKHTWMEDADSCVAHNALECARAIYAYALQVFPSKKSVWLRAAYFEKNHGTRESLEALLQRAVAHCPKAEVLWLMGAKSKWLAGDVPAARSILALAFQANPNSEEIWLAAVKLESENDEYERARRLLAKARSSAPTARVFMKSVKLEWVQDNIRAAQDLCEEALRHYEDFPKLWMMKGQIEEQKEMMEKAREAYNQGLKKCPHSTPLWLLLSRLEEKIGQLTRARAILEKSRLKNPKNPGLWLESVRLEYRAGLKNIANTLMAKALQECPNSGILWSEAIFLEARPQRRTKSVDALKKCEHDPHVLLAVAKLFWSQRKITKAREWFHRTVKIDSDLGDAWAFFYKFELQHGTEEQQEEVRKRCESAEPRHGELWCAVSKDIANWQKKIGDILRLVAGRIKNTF
UniProt P09382, sequence (P09382 whole entry): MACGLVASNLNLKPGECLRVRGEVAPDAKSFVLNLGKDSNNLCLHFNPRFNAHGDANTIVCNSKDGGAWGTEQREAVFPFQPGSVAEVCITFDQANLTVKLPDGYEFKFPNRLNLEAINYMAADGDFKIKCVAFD
UniProt P09564, sequence (P09564 whole entry): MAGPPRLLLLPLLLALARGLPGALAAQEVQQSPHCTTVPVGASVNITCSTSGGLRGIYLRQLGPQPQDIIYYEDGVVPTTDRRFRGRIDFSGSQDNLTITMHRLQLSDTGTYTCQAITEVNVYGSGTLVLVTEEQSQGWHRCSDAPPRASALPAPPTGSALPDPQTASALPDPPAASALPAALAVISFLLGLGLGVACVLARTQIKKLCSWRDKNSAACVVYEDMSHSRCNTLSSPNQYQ
UniProt P20339, sequence (P20339 whole entry): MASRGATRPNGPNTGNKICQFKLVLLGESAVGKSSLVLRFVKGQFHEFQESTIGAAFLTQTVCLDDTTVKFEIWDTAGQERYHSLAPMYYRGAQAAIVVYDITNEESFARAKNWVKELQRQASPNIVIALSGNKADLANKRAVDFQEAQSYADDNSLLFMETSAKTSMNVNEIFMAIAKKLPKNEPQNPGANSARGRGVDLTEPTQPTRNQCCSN
UniProt O14980, sequence (O14980 whole entry): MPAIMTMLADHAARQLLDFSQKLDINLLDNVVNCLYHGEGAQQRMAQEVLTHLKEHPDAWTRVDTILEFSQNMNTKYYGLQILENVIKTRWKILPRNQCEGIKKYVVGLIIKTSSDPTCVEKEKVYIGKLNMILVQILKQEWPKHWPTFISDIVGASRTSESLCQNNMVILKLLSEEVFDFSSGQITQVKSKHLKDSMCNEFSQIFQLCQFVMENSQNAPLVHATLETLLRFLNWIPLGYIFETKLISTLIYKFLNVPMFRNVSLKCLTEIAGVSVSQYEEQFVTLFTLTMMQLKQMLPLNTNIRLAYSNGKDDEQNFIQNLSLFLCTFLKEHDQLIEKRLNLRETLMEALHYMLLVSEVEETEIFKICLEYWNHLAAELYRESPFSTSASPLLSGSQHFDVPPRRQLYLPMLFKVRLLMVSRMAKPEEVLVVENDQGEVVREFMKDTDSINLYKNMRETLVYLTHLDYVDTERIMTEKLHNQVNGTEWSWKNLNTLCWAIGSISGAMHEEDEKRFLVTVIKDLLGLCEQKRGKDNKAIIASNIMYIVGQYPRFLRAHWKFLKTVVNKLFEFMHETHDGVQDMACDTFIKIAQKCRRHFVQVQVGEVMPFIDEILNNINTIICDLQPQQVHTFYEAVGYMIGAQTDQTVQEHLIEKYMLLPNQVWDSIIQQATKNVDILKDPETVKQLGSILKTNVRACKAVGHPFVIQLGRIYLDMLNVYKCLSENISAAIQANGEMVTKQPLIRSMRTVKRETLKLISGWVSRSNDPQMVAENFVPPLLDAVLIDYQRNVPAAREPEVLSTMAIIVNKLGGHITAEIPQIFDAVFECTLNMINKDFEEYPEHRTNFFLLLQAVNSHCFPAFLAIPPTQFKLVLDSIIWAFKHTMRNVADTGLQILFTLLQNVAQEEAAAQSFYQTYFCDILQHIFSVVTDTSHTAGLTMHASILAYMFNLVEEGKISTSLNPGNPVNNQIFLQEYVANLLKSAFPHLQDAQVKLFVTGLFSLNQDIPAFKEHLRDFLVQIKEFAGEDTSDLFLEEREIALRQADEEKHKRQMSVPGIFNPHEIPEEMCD
UniProt O43181, sequence (O43181 whole entry): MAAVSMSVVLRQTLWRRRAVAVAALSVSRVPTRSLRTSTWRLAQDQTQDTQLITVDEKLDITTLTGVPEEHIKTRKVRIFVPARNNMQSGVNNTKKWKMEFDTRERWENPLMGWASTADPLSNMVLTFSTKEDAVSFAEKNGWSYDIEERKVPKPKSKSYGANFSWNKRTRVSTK
UniProt P27144, sequence (P27144 whole entry): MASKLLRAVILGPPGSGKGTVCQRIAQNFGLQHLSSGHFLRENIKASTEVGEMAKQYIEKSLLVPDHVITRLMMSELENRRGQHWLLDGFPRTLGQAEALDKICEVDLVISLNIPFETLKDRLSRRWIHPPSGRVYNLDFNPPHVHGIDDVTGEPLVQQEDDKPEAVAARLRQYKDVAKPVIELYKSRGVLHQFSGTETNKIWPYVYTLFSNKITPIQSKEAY
UniProt P49588, sequence (P49588 whole entry): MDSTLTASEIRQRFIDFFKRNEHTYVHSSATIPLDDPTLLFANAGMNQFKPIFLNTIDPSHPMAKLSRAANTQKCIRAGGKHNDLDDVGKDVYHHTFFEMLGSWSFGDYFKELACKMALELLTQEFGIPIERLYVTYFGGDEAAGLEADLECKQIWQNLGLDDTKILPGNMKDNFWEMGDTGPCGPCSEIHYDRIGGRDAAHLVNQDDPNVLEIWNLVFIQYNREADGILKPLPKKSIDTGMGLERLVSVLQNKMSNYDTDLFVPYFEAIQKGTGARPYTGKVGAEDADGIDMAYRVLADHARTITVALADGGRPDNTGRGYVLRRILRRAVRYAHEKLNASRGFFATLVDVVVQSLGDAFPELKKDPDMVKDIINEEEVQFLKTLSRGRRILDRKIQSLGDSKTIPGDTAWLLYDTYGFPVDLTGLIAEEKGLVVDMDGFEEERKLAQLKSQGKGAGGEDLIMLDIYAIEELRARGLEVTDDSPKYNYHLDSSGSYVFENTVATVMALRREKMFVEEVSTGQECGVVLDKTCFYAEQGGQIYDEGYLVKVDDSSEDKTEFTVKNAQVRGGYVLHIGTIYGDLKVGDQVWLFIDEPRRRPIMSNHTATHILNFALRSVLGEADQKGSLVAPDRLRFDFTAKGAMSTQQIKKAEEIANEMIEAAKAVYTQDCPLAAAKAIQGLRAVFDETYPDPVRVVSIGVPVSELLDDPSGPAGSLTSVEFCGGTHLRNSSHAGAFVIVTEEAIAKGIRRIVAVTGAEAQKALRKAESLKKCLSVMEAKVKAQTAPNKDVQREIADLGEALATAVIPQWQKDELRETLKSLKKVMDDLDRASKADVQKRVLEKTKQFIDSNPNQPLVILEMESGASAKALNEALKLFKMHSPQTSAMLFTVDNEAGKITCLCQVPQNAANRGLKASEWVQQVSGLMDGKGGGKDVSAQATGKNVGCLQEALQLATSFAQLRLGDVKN
UniProt O75822, sequence (O75822 whole entry): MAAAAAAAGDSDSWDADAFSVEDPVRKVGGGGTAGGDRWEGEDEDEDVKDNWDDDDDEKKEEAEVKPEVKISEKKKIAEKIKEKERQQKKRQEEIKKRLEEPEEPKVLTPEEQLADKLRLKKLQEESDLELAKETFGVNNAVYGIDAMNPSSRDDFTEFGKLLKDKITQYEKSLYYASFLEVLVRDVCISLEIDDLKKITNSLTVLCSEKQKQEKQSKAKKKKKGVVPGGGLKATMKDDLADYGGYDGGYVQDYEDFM
UniProt P26368, sequence (P26368 whole entry): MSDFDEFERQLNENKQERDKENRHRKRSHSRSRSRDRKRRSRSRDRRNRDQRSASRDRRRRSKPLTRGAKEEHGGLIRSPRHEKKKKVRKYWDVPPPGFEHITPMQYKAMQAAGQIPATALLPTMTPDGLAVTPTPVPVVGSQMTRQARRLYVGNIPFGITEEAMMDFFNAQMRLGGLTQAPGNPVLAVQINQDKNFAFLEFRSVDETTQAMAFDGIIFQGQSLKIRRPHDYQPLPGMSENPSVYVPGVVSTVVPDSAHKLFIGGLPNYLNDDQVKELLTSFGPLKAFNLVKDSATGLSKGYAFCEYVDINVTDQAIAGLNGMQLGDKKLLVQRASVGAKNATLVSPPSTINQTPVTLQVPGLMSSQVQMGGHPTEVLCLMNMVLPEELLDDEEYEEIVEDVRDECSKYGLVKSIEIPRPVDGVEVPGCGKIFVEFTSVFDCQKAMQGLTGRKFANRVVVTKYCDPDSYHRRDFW

Target	NP40-soluble protein abundance (concentration: 0.1mM)	NP40-soluble protein abundance (concentration: 0.5mM)	NP40-soluble protein abundance (concentration: 1mM)	NP40-soluble protein abundance (concentration: 2mM)	NP40-soluble protein abundance (concentration: 4mM)	NP40-soluble protein abundance (concentration: 6mM)	NP40-soluble protein abundance (concentration: 8mM)	NP40-soluble protein abundance (concentration: 10mM)
PPT1 (UniProt P50897)	0.888 ± 0.06	0.859 ± 0.12	0.968 ± 0.083	0.872 ± 0.12	0.873 ± 0.068	0.887 ± 0.11	0.876 ± 0.059	0.861 ± 0.099
I3L3Y9|I3L4X7|Q13227|Q13227-2 (UniProt Q13227)	0.978 ± 0.059	0.878 ± 0.0093	1.01 ± 0.13	1.01 ± 0.072	1.02 ± 0.11	1.06 ± 0.11	1.03 ± 0.13	1.08 ± 0.14
UniProt O00567	1.05 ± 0.035	1.03 ± 0.046	1.1 ± 0.087	1.23 ± 0.075	1.55 ± 0.12	1.75 ± 0.12	2.06 ± 0.14	2.48 ± 0.13
GSTM2 (UniProt P28161)	1.03 ± 0.058	0.947 ± 0.051	1 ± 0.1	0.976 ± 0.085	0.956 ± 0.1	0.932 ± 0.11	0.886 ± 0.091	0.899 ± 0.12
RAD21 (UniProt O60216)	0.975 ± 0.037	0.991 ± 0.03	1.06 ± 0.023	1.07 ± 0.044	1.09 ± 0.028	1.07 ± 0.038	1.11 ± 0.062	1.12 ± 0.092
K7EQW8|P67936|K7ERG3 (UniProt P67936)	0.803 ± 0.15	0.716 ± 0.089	1.39 ± 0.5	1.19 ± 0.29	1.27 ± 0.27	1.27 ± 0.21	1.15 ± 0.34	1.83 ± 0.49
UniProt P30622|P30622-1	0.996 ± 0.068	1 ± 0.086	1.01 ± 0.08	0.97 ± 0.11	0.953 ± 0.076	0.954 ± 0.069	1 ± 0.088	1.01 ± 0.11
UniProt P49588|P49588-2	0.95 ± 0.017	0.981 ± 0.025	0.928 ± 0.032	0.895 ± 0.034	0.876 ± 0.043	0.905 ± 0.041	0.877 ± 0.04	0.848 ± 0.052
CRKL (UniProt P46109)	0.973 ± 0.029	0.958 ± 0.058	0.967 ± 0.092	0.932 ± 0.073	0.921 ± 0.076	0.906 ± 0.089	0.923 ± 0.093	0.876 ± 0.086
P39880-3|Q13948|Q13948-2|P39880 (UniProt Q13948+P39880)	0.948 ± 0.035	0.948 ± 0.058	1.01 ± 0.049	0.978 ± 0.063	1.01 ± 0.054	0.997 ± 0.052	1.03 ± 0.024	1.05 ± 0.063
UniProt O94906|O94906-2	1.06 ± 0.055	1.17 ± 0.086	1.26 ± 0.17	1.42 ± 0.27	1.66 ± 0.44	1.91 ± 0.46	2.23 ± 0.58	2.34 ± 0.6
HIST1H1C (UniProt P16403)	0.984 ± 0.038	1.11 ± 0.074	1.18 ± 0.072	1.22 ± 0.048	1.23 ± 0.096	1.38 ± 0.074	1.26 ± 0.1	1.78 ± 0.15
J3KQL8|Q9BQE5 (UniProt Q9BQE5)	0.987 ± 0.019	1.01 ± 0.041	0.984 ± 0.054	0.956 ± 0.058	0.917 ± 0.044	0.982 ± 0.05	0.957 ± 0.045	0.928 ± 0.051
DNAJC8 (UniProt O75937)	0.838 ± 0.14	0.801 ± 0.056	1.1 ± 0.17	1.09 ± 0.056	1.08 ± 0.14	1.14 ± 0.12	1.05 ± 0.21	1.3 ± 0.25
XPO1 (UniProt O14980)	1.01 ± 0.027	1.02 ± 0.033	0.936 ± 0.022	0.926 ± 0.072	0.916 ± 0.054	0.918 ± 0.033	0.882 ± 0.023	0.848 ± 0.044
UniProt O75822|O75822-2	0.856 ± 0.038	0.825 ± 0.074	0.908 ± 0.09	0.954 ± 0.098	1.07 ± 0.17	1.32 ± 0.22	1.4 ± 0.3	1.77 ± 0.39
NDUFS4 (UniProt O43181)	1 ± 0.029	1.047 ± 0.0028	1.08 ± 0.053	1.12 ± 0.1	1.09 ± 0.12	1.1 ± 0.12	1.14 ± 0.18	1.1 ± 0.15
AK4 (UniProt P27144)	0.983 ± 0.072	0.887 ± 0.088	1.03 ± 0.042	1 ± 0.075	1.03 ± 0.11	0.987 ± 0.11	0.975 ± 0.16	0.983 ± 0.11
LGALS1 (UniProt P09382)	0.889 ± 0.036	0.886 ± 0.037	0.885 ± 0.042	0.789 ± 0.055	0.813 ± 0.11	0.822 ± 0.067	0.821 ± 0.03	0.809 ± 0.055
UniProt P13051|P13051-2	0.9724 ± 0.0086	0.946 ± 0.019	0.944 ± 0.073	0.91 ± 0.062	0.886 ± 0.075	0.892 ± 0.07	0.893 ± 0.036	0.863 ± 0.1
M0R2U2|P22087 (UniProt P22087)	1.02 ± 0.054	1.03 ± 0.032	1.08 ± 0.068	1.21 ± 0.056	1.52 ± 0.068	1.77 ± 0.082	2.13 ± 0.11	2.47 ± 0.083
P0DN76|Q01081|Q01081-2 (UniProt Q01081+P0DN76)	1.23 ± 0.074	1.61 ± 0.28	1.64 ± 0.32	1.67 ± 0.32	1.71 ± 0.36	1.78 ± 0.4	1.79 ± 0.45	1.76 ± 0.38
TGFB1 (UniProt P01137)	0.926 ± 0.072	1.02 ± 0.11	0.908 ± 0.091	0.961 ± 0.092	0.987 ± 0.055	0.958 ± 0.088	0.896 ± 0.11	0.968 ± 0.14
TOMM40 (UniProt O96008)	1.01 ± 0.045	1.04 ± 0.031	0.953 ± 0.041	0.967 ± 0.018	0.946 ± 0.043	0.936 ± 0.037	0.939 ± 0.077	0.905 ± 0.061
UniProt P09564	1.03 ± 0.2	0.908 ± 0.048	1.09 ± 0.19	0.942 ± 0.15	1.02 ± 0.13	0.977 ± 0.15	1 ± 0.17	0.932 ± 0.14
NUDT2 (UniProt P50583)	0.93 ± 0.17	0.902 ± 0.14	0.884 ± 0.15	0.877 ± 0.15	1.8 ± 0.49	1.24 ± 0.23	1.48 ± 0.34	1.16 ± 0.26
UniProt P26368|P26368-2	1.21 ± 0.06	1.64 ± 0.23	1.67 ± 0.25	1.69 ± 0.25	1.7 ± 0.29	1.75 ± 0.25	1.73 ± 0.29	1.71 ± 0.26
UniProt O94964-2|O94964|O94964-4|X6R3R3	1.05 ± 0.11	0.998 ± 0.13	1.139 ± 0.011	1.07 ± 0.025	1.09 ± 0.047	1.03 ± 0.037	1.12 ± 0.072	0.994 ± 0.041
UniProt P20339|P20339-2	0.999 ± 0.016	1.08 ± 0.04	0.875 ± 0.057	0.937 ± 0.059	0.865 ± 0.034	0.85 ± 0.024	0.82 ± 0.13	0.828 ± 0.14
